Experimental data reported in PubChem BioAssay (EPA / NIEHS).
Activity calls are given as the source filed them. The calls were made as follows: active = hit-call score of the fitted dose curve at least 0.9, where 1 is the maximum; inactive = score below 0.9.

Tests used:
Conditions in all cases: mRNA level, 48 h; actives raise or lower the signal
[1] = read-out: matrix metalloproteinase-3 (MMP3), MMP3 (gene 4314); assay: LTEA_HepaRG_MMP3: Life Technologies and Expression Analysis (LTEA) Assay for matrix metalloproteinase-3 (MMP3) using HepaRG (AID 2283519)
Outline: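 Fluidigm-based TaqMan qRT-PCR, normalized to ACTB, GAPDH and POLR2A and fitted bidirectionally versus 0.5% DMSO, measured transcript levels. Treatment: duplicate 48 h exposures of HepaRG cells, ~100,000/well, to eight half-log concentrations topping at 100 uM.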

[2] = read-out: Paternally Expressed 10 (PEG10), PEG10 (gene 23089); assay: LTEA_HepaRG_PEG10: Life Technologies and Expression Analysis (LTEA) Assay for Paternally Expressed 10 (PEG10) using HepaRG (AID 2283520);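 as to AC50: PEG10 transcript by qRT-PCR normalised to ACTB GAPDH and POLR2A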
Outline: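 Human HepaRG cultures are dosed for 48 h across an eight-point half-log series starting at 100 uM, with 0.5% DMSO as vehicle and baseline. Gain or loss of PEG10 transcript is measured by qRT-PCR and fitted in both directions.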

[3] = read-out: Nuclear factor NF-kappa-B p105 subunit (Homo sapiens) (UniProt P19838); assay: LTEA_HepaRG_NFKB1: Life Technologies and Expression Analysis (LTEA) Assay for Nuclear Factor Kappa B Subunit 1 (NFKB1) using HepaRG (AID 2283521)
Outline: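 HepaRG, 48 h exposure; 8-pt half-log series from 100 uM in 0.5% DMSO; duplicates. Readout: NFKB1 mRNA by qRT-PCR (Fluidigm arrays), housekeeping-normalized. Gain/loss fit vs DMSO baseline.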

[4] = read-out: Protein phosphatase 2A (PPP2R4), PTPA (gene 5524); assay: LTEA_HepaRG_PPP2R4: Life Technologies and Expression Analysis (LTEA) Assay for Protein phosphatase 2A (PPP2R4) using HepaRG (AID 2283522)
Outline: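 Cells were plated, cultured 48 h, switched to serum-free induction medium, then dosed for 48 h (8 points, max 100 uM, 0.5% DMSO). RNA was isolated and PPP2R4 expression measured by TaqMan qRT-PCR.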

[5] = read-out: Phosphatase and tensin (PTEN), PTEN (gene 5728); assay: LTEA_HepaRG_PTEN: Life Technologies and Expression Analysis (LTEA) Assay for Phosphatase and tensin (PTEN) using HepaRG (AID 2283523)
Outline: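 Read-out: TaqMan qRT-PCR of PTEN transcript, normalized to three housekeeping genes, fitted in both directions against 0.5% DMSO. Differentiated human HepaRG cultures received chemicals for 48 h, eight-point half-log series topping at 100 uM.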

[6] = read-out: solute carrier (SLC22A1), SLC22A1 (gene 6580); assay: LTEA_HepaRG_SLC22A1: Life Technologies and Expression Analysis (LTEA) Assay for solute carrier (SLC22A1) using HepaRG (AID 2283524);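 as to AC50: differentiated human HepaRG liver cells in serum-free induction medium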
Outline: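 Transcript level of SLC22A1 quantified by qRT-PCR (normalized to three housekeeping genes) after 48 h chemical exposure of HepaRG cells, eight concentrations up to 100 µM, half-log steps, 0.5% DMSO vehicle. Gain or loss relative to DMSO fitted bidirectionally.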

[7] = read-out: NAD(P)H dehydrogenase [quinone] 1 (NQO1), NQO1 (gene 1728); assay: LTEA_HepaRG_NQO1: Life Technologies and Expression Analysis (LTEA) Assay for NAD(P)H dehydrogenase [quinone] 1 (NQO1) using HepaRG (AID 2283526)
Outline: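 Transcript induction or suppression is quantified by qRT-PCR in human HepaRG liver cells dosed for 48 hours. Eight half-log concentrations topping at 100 uM are used, with 0.5% DMSO as vehicle and baseline.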

[8] = read-out: Nuclear factor erythroid 2-related factor 2 (Homo sapiens) (UniProt Q16236); assay: LTEA_HepaRG_NFE2L2: Life Technologies and Expression Analysis (LTEA) Assay for Nuclear factor erythroid 2-related factor 2 (NFE2L2) Transcription Factor using HepaRG (AID 2283527)
Outline: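 NFE2L2 transcript level was read by qRT-PCR (housekeeping ACTB/GAPDH/POLR2A normalisation) after 48 h chemical treatment of HepaRG in serum-free induction medium. Duplicate 8-point half-log curves, top 100 uM, 0.5% DMSO vehicle; up- or down-regulation fitted against vehicle.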

[9] = read-out: succinate dehydrogenase complex iron sulfur subunit B (SDHB), SDHB (gene 6390); assay: LTEA_HepaRG_SDHB: Life Technologies and Expression Analysis (LTEA) Assay for succinate dehydrogenase complex iron sulfur subunit B (SDHB) using HepaRG (AID 2283528)
Outline: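 Readout is SDHB transcript level by qRT-PCR, normalised to three housekeeping genes and fitted bidirectionally against 0.5% DMSO vehicle. Human HepaRG cells were treated for 48 h at up to 100 uM.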

[10] = read-out: Pyruvate Dehydrogenase Kinase 4 (PDK4), PDK4 (gene 5166); assay: LTEA_HepaRG_PDK4: Life Technologies and Expression Analysis (LTEA) Assay for Pyruvate Dehydrogenase Kinase 4 (PDK4) using HepaRG (AID 2283525)
Outline: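 Readout is qRT-PCR of PDK4 transcript, normalized to three housekeeping genes, with bidirectional fitting against 0.5% DMSO vehicle. Differentiated HepaRG cells were treated 48 h in serum-free induction medium, duplicate wells, eight-point half-log series topping at 100 uM.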

Measured: AC50

Sequence of Nuclear factor NF-kappa-B p105 subunit (Homo sapiens) (P19838 whole entry, looked up): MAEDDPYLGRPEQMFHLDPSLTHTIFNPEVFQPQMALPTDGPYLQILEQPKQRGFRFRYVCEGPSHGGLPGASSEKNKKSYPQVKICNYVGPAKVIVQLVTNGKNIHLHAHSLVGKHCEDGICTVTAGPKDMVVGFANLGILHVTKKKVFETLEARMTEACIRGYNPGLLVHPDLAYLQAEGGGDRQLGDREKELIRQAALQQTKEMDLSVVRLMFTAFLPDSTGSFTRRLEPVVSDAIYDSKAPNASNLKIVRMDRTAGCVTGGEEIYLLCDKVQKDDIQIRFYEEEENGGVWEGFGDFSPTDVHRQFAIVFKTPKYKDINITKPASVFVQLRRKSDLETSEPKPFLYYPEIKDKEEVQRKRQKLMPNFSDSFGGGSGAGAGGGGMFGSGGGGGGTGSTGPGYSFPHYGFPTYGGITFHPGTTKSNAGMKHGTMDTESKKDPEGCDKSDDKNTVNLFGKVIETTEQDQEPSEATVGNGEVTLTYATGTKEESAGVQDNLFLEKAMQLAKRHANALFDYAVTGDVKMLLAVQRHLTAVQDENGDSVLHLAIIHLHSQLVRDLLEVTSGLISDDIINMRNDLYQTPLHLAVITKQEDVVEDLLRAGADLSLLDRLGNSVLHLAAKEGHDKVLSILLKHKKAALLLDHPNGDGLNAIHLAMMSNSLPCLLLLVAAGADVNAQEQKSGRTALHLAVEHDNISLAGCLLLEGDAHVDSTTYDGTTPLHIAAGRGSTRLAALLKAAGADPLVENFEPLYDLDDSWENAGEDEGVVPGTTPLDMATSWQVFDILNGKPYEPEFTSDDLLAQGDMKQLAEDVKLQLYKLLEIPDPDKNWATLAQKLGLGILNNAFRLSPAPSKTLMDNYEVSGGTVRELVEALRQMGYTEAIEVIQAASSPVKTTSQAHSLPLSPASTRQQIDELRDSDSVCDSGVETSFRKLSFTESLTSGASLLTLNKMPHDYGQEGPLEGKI
Sequence of Nuclear factor erythroid 2-related factor 2 (Homo sapiens) (Q16236 whole entry, looked up): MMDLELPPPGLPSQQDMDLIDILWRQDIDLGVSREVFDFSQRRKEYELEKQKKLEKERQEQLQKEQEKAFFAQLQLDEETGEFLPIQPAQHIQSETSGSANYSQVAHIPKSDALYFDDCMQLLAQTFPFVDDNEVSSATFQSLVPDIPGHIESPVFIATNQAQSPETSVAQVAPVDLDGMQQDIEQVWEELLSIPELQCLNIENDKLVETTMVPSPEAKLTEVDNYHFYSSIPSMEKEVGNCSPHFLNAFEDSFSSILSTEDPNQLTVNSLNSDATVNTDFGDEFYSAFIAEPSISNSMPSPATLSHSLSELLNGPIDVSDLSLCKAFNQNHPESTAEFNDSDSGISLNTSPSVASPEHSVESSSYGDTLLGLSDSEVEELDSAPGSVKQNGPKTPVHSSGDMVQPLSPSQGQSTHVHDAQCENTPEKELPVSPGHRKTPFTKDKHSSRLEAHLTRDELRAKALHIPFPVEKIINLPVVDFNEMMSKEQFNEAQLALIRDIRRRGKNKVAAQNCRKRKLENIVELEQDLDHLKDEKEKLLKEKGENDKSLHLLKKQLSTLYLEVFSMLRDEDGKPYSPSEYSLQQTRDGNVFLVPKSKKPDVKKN

CCCCCC(=O)O
not listed: [10]
inactive: all other assays above

O=C(O)CCCCC(=O)O
not listed: [10]
inactive: all other assays above

CN1CCN(Cc2cc(-c3ccc4[nH]c(=O)oc4c3)co2)[C@@H](c2ccc(F)cc2)C1
active: [2] 82.7 µM | [6] 50 µM
not listed: [10]
inactive: all other assays above

Cc1cc(=O)[nH]c(=S)[nH]1
not listed: [10]
inactive: all other assays above

CCCCN(CCCC)CCCC
not listed: [10]
inactive: all other assays above

Nc1nc(N)c2nc(CNc3ccc(C(=O)N[C@@H](CCC(=O)O)C(=O)O)cc3)cnc2n1
not listed: [10]
inactive: all other assays above

Oc1ccc2c(c1)OC[C@@H](N1CCC(O)(c3ccc(F)cc3)CC1)[C@H]2O
not listed: [10]
inactive: all other assays above

Cc1ccc(C(C)C)c(O)c1
not listed: [10]
inactive: all other assays above

COc1cc(-c2nc(NC(=O)c3cc4cc(C)cc(C)c4n3CC(=O)O)sc2CCC2CCCCC2)c(OC)cc1Cl
active: [2] 11.9 µM | [3] 19.4 µM | [4] 8.71 µM | [5] 16.8 µM | [6] 7.07 µM | [10] 24.4 µM | [7] 3.35 µM | [9] 13.4 µM
inactive: [1] | [8]

O=C(OCCCCCOC(=O)c1ccccc1)c1ccccc1
inactive: [2] | [6]
active: [1] 2.23 µM | [3] 2.08 µM | [4] 2.43 µM | [5] 1.85 µM | [7] 1.8 µM | [8] 0.145 µM

OC[C@@H](O)[C@@H](O)[C@H](O)[C@H](O)CO
not listed: [10]
inactive: all other assays above

CNCc1cc(F)ccc1Oc1ccc(Cl)c(Cl)c1
active: [1] 50 µM | [2] 0.689 µM | [3] 86.3 µM | [4] 50 µM | [6] 86.5 µM
inactive: [5] | [7] | [8] | [9]

Cc1ccc2ncccc2c1
not listed: [10]
inactive: all other assays above

C[C@]12C=CC(=O)C=C1CC[C@@H]1[C@@H]2C(=O)C[C@@]2(C)[C@H]1CC[C@]2(O)C(=O)CO
not listed: [10]
inactive: all other assays above

c1cc(-c2ccncc2)ccn1
active: [1] 17.6 µM
not listed: [10]
inactive: all other assays above

CC(C)c1ccc(C(=O)N=C(N)N)cc1S(C)(=O)=O
active: [1] 1.4 µM | [3] 0.291 µM | [4] 0.532 µM | [5] 0.277 µM | [6] 0.35 µM | [7] 0.959 µM | [8] 7.8 µM
inactive: [2] | [9]

Nc1ccccc1N
inactive: [3] | [7] | [8]
active: [1] 81.8 µM | [2] 64.8 µM | [4] 77.5 µM | [5] 67.4 µM | [6] 62.4 µM | [9] 85.1 µM

CN1CCCC1=O
not listed: [3] | [10]
inactive: all other assays above

Cc1nc(C)nc(N2C[C@@H](C)N(c3ccnc([C@@H](C)O)n3)[C@@H](C)C2)n1
active: [1] 25 µM
not listed: [6]
inactive: all other assays above

CC(=O)OC/C=C(\C)CCC=C(C)C
not listed: [3]
inactive: all other assays above

COc1ccc2c(c1)c(CC(=O)O)c(C)n2C(=O)c1ccc(Cl)cc1
not listed: [3]
inactive: all other assays above

O=C(O)Cc1ccccc1Nc1c(Cl)cccc1Cl
not listed: [3]
inactive: all other assays above

COc1cc(S(=O)(=O)O)c(C)cc1N=Nc1c(O)ccc2cc(S(=O)(=O)O)ccc12
not listed: [3] | [10]
inactive: all other assays above

CCc1c(C(=O)NN2CCCCC2)nn(-c2ccc(Cl)cc2Cl)c1-c1ccc(Br)cc1
inactive: [4] | [5] | [9]
active: [2] 29.3 µM | [3] 74.8 µM | [6] 40.4 µM | [10] 22.1 µM | [7] 80.1 µM | [8] 72.4 µM

O=c1[nH]cc(F)c(=O)[nH]1
active: [4] 51 µM | [6] 51 µM
not listed: [3] | [10]
inactive: all other assays above

FC(F)(F)C(F)(F)C(F)(F)C(F)(F)C(F)(F)C(F)(F)CCI
not listed: [3] | [10]
inactive: all other assays above

CCCCCCCCCCCCCCCC
not listed: [3]
inactive: all other assays above

COc1ccc(S(=O)(=O)N2C(=O)[C@@](c3ccccc3OC)(N3C[C@H](O)C[C@H]3C(=O)N(C)C)c3cc(Cl)ccc32)c(OC)c1
active: [1] 50 µM | [2] 21.5 µM | [4] 32.4 µM | [5] 16.8 µM | [6] 20.5 µM | [7] 29.5 µM | [8] 83.2 µM | [9] 12.9 µM

C=CCc1ccc(O)c(OC)c1
not listed: [3] | [10]
inactive: all other assays above

NS(=O)(=O)c1cc2c(cc1Cl)NCNS2(=O)=O
not listed: [3] | [10]
inactive: all other assays above

CCCCCCCCCCCCCO
not listed: [3] | [10]
inactive: all other assays above

CCCCc1ccc2c(n1)[C@@H](c1ccc(OC)cc1C[C@H](C)C(=O)O)[C@H](C(=O)O)[C@H]2c1ccc2c(c1)OCO2
not listed: [3]
inactive: all other assays above

CC(=O)OCCOCCOCCOC(C)=O
not listed: [3]
inactive: all other assays above

COCCOC[C@H](CC1(C(=O)NC2CCC(C(=O)O)CC2)CCCC1)C(=O)Oc1ccc2c(c1)CCC2 (some centres undefined)
not listed: [3]
inactive: all other assays above

Nc1ccc2c(c1)C(=O)c1ccccc1C2=O
active: [2] 15.5 µM | [6] 7.06 µM | [8] 27.8 µM
not listed: [4] | [10]
inactive: all other assays above

CC=Cc1ccc(O)c(OC)c1
not listed: [3] | [10]
inactive: all other assays above

Cc1c(C(=O)O)c(O)cc2c1C(=O)c1c(O)c([C@@H]3O[C@H](CO)[C@@H](O)[C@H](O)[C@H]3O)c(O)c(O)c1C2=O
not listed: [3] | [10]
inactive: all other assays above

Cc1ccccc1Cl
not listed: [3] | [10]
inactive: all other assays above

Cc1cc(NC(=O)C(=O)O)cc(C)c1Oc1ccc(O)c2c1CCC2
active: [6] 9.92 µM | [10] 0.00353 µM
not listed: [3]
inactive: all other assays above

CCOc1ccc2c(c1)C(C)=CC(C)(C)N2
active: [2] 31.8 µM | [4] 50 µM
not listed: [3] | [10]
inactive: all other assays above

CCOC(=O)CCC(=O)OCC
active: [5] 81.2 µM
not listed: [3]
inactive: all other assays above

NCCO
not listed: [3]
inactive: all other assays above

CC1(C)CC(N=C=O)CC(C)(CN=C=O)C1 (centres undefined)
not listed: [10]
inactive: all other assays above

Cc1ccc(Cl)cc1
not listed: [3] | [5]
inactive: all other assays above

CCCc1cc(=O)[nH]c(=S)[nH]1
not listed: [3]
inactive: all other assays above

CC(=O)C(C)=CC1C(C)=CCCC1(C)C (centres undefined)
not listed: [3] | [10]
inactive: all other assays above
